PubChem BioAssay AID1159580 (chemical genetic matrix, 2015)
“And” between values parts separate entries of the source, which are not always exact repeats. Identical values can stand only once. Out of some 5,500 compounds screened, about 2,000 (36%) were called active. Another 18% or so got no clear call; they are omitted. Cut-off read from the data, not from the text of the source: active = normalized growth mostly below about 0.91 (no sharp cut-off); inconclusive = no clear call, values can overlap the other calls; inactive = mostly above about 0.92. The list shows a part of the results.

Test: chemical genetic growth profiling, strain panel (AID 1159580);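 note: tested at 20 µM; growth read once vehicle control cultures reached saturation at 30 °C; 1 = growth at the plate median or of vehicle wells; lower values mean less growth of the strain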
Conditions: S. cerevisiae deletion strains, growth OD

Measured: normalized growth

O=C(O)CCC1NCC2CC1CN1CCCCC21 (configuration not stated)
inactive: locus YAL013W, strain DEP1, active compounds read low 1 | locus YAL021C, strain ccr4, active compounds read low 0.97 | locus YAL026C, strain drs2, active compounds read low 0.974 | locus YAL030W, strain snc1, active compounds read low 0.969 | locus YBL061C, strain skt5, active compounds read low 0.975 | locus YBR009C, strain hhf1, active compounds read low 0.989 | locus YBR021W, strain FUR4, active compounds read low 1.01 | locus YBR023C, strain chs3, active compounds read low 0.983 | locus YBR171W, strain sec66, active compounds read low 0.999 | locus YBR229C, strain ROT2, active compounds read low 1.01 | locus YBR231C, strain swc5, active compounds read low 0.986 | locus YBR279W, strain paf1, active compounds read low 0.977 | locus YCL011C, strain gbp2, active compounds read low 0.975 | locus YCL016C, strain dcc1, active compounds read low 0.98 | locus YCL029C, strain bik1, active compounds read low 0.997 | locus YCL061C, strain MRC1, active compounds read low 0.989 | locus YCL069W, strain vba3, active compounds read low 0.985 | locus YCR088W, strain abp1, active compounds read low 0.982 | locus YDL005C, strain med2, active compounds read low 0.969 | locus YDL035C, strain GPR1, active compounds read low 1.02 | locus YDL040C, strain nat1, active compounds read low 0.982 | locus YDL074C, strain BRE1, active compounds read low 0.999 | locus YDL101C, strain DUN1, active compounds read low 1 | locus YDL134C, strain PPH21, active compounds read low 1 | locus YDL185W, strain tfp1, active compounds read low 0.997 | locus YDL192W, strain arf1, active compounds read low 0.998 | locus YDR001C, strain nth1, active compounds read low 0.967 | locus YDR069C, strain doa4, active compounds read low 0.987 | locus YDR101C, strain arx1, active compounds read low 0.999 | locus YDR137W, strain rgp1, active compounds read low 0.975 | locus YDR150W, strain NUM1, active compounds read low 0.998 | locus YDR159W, strain sac3, active compounds read low 0.978 | locus YDR162C, strain NBP2, active compounds read low 1 | locus YDR195W, strain ref2 0.975 | locus YDR297W, strain sur2, active compounds read low 0.974 | locus YDR318W, strain mcm21, active compounds read low 1.02 | locus YDR334W, strain swr1, active compounds read low 0.931 | locus YDR335W, strain msn5, active compounds read low 0.969 | locus YDR388W, active compounds read low 0.994 | locus YDR392W, strain spt3, active compounds read low 0.914 | locus YDR502C, strain sam2, active compounds read low 0.988 | locus YEL003W, strain gim4, active compounds read low 0.967 | locus YEL037C, strain rad23, active compounds read low 0.999 | locus YEL061C, strain CIN8 (second series), active compounds read low 0.97 | locus YEL061C, strain CIN8, active compounds read low 1.02 | locus YER015W, strain faa2, active compounds read low 0.966 | locus YER016W, strain bim1, active compounds read low 0.973 | locus YER110C, active compounds read low 0.999 | locus YER111C, strain swi4, active compounds read low 0.98 | locus YER155C, strain BEM2 (second series), active compounds read low 0.999 | locus YER155C, strain BEM2, active compounds read low 1 | locus YER167W, strain BCK2, active compounds read low 1 | locus YFR010W, strain ubp6, active compounds read low 0.974 | locus YGL078C, strain dbp3, active compounds read low 0.982 | locus YGL086W, strain mad1, active compounds read low 1.02 | locus YGL167C, strain pmr1, active compounds read low 0.965 | locus YGL173C, strain kem1, active compounds read low 0.963 | locus YGL227W, strain vid30, active compounds read low 0.986 | locus YGL240W, strain doc1, active compounds read low 0.985 | locus YGL248W, strain PDE1, active compounds read low 1 | locus YGL253W, strain hxk2, active compounds read low 0.978 | locus YGR078C, strain PAC10, active compounds read low 1 | locus YGR135W, strain pre9, active compounds read low 0.98 | locus YGR229C, strain SMI1, active compounds read low 0.983 | locus YGR252W, strain gcn5, active compounds read low 1.06 | locus YHR013C, strain ard1, active compounds read low 0.95 | locus YHR027C, strain rpn1, active compounds read low 0.953 | locus YHR030C, strain SLT2, active compounds read low 1.01 and 1.03 | locus YHR079C, strain IRE1 (second series), active compounds read low 1 | locus YHR079C, strain IRE1, active compounds read low 1.01 | locus YHR094C, strain hxt1, active compounds read low 0.999 | locus YHR129C, strain ARP1, active compounds read low 1.01 | locus YHR142W, strain chs7, active compounds read low 0.938 | locus YHR200W, strain rpn10, active compounds read low 1 | locus YIL066C, strain RNR3, active compounds read low 1.02 | locus YIL073C, strain SPO22, active compounds read low 1.03 | locus YIL125W, strain kgd1, active compounds read low 0.993 | locus YIR030C, strain dcg1, active compounds read low 0.986 | locus YJL092W, strain hpr5, active compounds read low 0.979 | locus YJL095W, strain BCK1 (second series), active compounds read low 0.976 | locus YJL095W, strain BCK1, active compounds read low 1 | locus YJL115W, strain asf1, active compounds read low 0.958 | locus YJL129C, strain trk1, active compounds read low 0.952 | locus YJL134W, strain LCB3, active compounds read low 0.999 | locus YJL154C, strain vps35, active compounds read low 0.967 | locus YJL164C, strain tpk1, active compounds read low 0.976 | locus YJL166W, strain qcr8, active compounds read low 0.975 | locus YJL168C, strain set2, active compounds read low 0.995 | locus YJL187C, strain SWE1 (second series), active compounds read low 1.01 | locus YJL187C, strain SWE1, active compounds read low 0.974 | locus YJR043C, strain POL32, active compounds read low 1.03 | locus YJR066W, strain TOR1, active compounds read low 0.98
